{
  "source": "PubChem BioAssay (NCI)",
  "note": "Compounds without any hit were thinned out: in the full panel of roughly 83,000, 20% have a hit.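 Percent growth is the endpoint: 0 to 100 indicates growth inhibition (40 means 60% inhibition), 0 means no net growth, and negative values indicate cell death.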 Calls of active or inactive are those of the source.",
  "data": [
    {"test_system": "LOX IMVI melanoma", "test": "NCI-60 one-dose screen, 48 h (100 = growth as untreated, 0 = no growth, -100 = all killed)", "details": "10 µM", "experimental": "Growth inhibition of the LOX IMVI human tumor cell line is measured as a screen for anti-cancer activity. Cells are grown in 96 well plates and exposed to the test compound for 48 hours. Compounds are tested at a single concentration, which is 10^-5 M for most compounds. The reported endpoint is percent growth (GI% or GIPRCNT), where numbers from 0 - 100% represent growth inhibition, and numbers from -100% - 0 represent cell death. For example, a value of 40 represents 60% growth inhibition. A value of 0 means no net growth occurred over the course of the experiment. A value of -40 indicates 40% of cells at the beginning of the experiment died by the end of the experiment. A value of -100 means all cells are dead at the end of the experiment.\nNCI-60 Human Tumor Cell Lines Screen was performed using the standard one-dose NCI protocol, which is described in more detail at https://dtp.cancer.gov/discovery_development/nci-60/default.htm.\nCompounds with GIPRCNT values below 10 were considered active. Activity score was based on GIPRCNT using the following formula: […]\nScore is 0 for GIPRCNT values of 100 or above, 50 for GIPRCNT values of 0, and 100 for GIPRCNT values of -100.", "values": [
      {"smiles": "FC(F)(F)c1ccc(-c2cnc(Cl)nc2NCc2cc(C(F)(F)F)cc(C(F)(F)F)c2)cc1", "growth": "-8.46% (active)"},
      {"smiles": "c1ccc(COCC[P+](c2ccccc2)(c2ccccc2)c2ccccc2)cc1", "growth": "-32.2% (active)"},
      {"smiles": "COc1cc(-c2nc3ccccc3[nH]2)ccc1OCC(=O)N=Nc1c(O)[nH]c2ccccc12", "growth": "83.4% (inactive)"},
      {"smiles": "O=C(N/N=C/c1ccccc1O)c1ccccc1", "growth": "5.3% (active)"},
      {"smiles": "CN(C1c2ccccc2Oc2ccccc21)S(=O)(=O)c1cc(Cl)ccc1Cl", "growth": "50.3% (inactive)"},
      {"smiles": "O=C(O)c1cc(C(F)(F)F)cc(C(F)(F)F)c1", "growth": "99.7% (inactive)"},
      {"smiles": "Cc1cc(Cl)ccc1Nc1nc(C(F)(F)F)ccc1C(=O)N/N=C/c1ccccc1Cl", "growth": "20.1% (inactive)"},
      {"smiles": "Cc1nc(N)sc1Sc1nc2ccc(Cl)cc2c(=O)n1-c1ccc(Oc2ccccc2)cc1", "growth": "75.5% (inactive)"},
      {"smiles": "COc1ccc2nc(-c3ccccc3)cc(C(C)=O)c2c1", "growth": "92.2% (inactive)"},
      {"smiles": "C/C(=N\\NC(=S)N1CCCC1)c1ccccn1", "growth": "1.56% (active)"},
      {"smiles": "COc1ccc(C(=O)n2nc(CC(=O)NCc3ccccc3)nc2N)cc1", "growth": "101% (inactive)"},
      {"smiles": "CCOC(=O)c1c(C)n(-c2ccc(Cl)cc2)c2ccc(OC(=O)/C=C/c3ccccc3)cc12", "growth": "91.4% (inactive)"},
      {"smiles": "COC(=O)C1(C(=O)OC)C2C(=O)C3C(C21)C3(C(=O)OC(C)(C)C)C(=O)OC(C)(C)C", "note": "(stereo not given)", "growth": "103% (inactive)"},
      {"smiles": "Cc1ccc(-c2cc(C(=O)Nc3ccc(S(=O)(=O)N4CCCCC4)cc3)[nH]n2)c(O)c1", "growth": "54.3% (inactive)"},
      {"smiles": "O=C(c1ccccc1)C(Sc1ccccc1)c1ccccc1", "note": "(stereo not given)", "growth": "74.5% (inactive)"},
      {"smiles": "COc1cc(N=C2C(=O)N(Cc3ccccc3)c3ccccc32)cc(OC)c1OC", "growth": "86.9% (inactive)"},
      {"smiles": "Nc1ncc(-c2ccc(C(F)(F)F)cc2)c(NC2CCCCCC2)n1", "growth": "48% (inactive)"},
      {"smiles": "[O-]c1c[n+](-c2ccc(Cl)cc2)no1", "growth": "98% (inactive)"},
      {"smiles": "C[C@H](NC(=O)[C@@H]1CSSC[C@@H](NC(=O)Cc2nc3ccccc3cc2O)C(=O)NCC(=O)N1C)c1ccccc1", "growth": "31.3% (inactive)"},
      {"smiles": "CC1=CC2OC34COC3CC(OC(=O)C(F)(F)F)C4(C)C2(C)CC1", "note": "(stereo not given)", "growth": "97.1% (inactive)"},
      {"smiles": "COc1ccc(C(=O)c2sc3nc(-c4cccs4)ccc3c2N)cc1OC", "growth": "55% (inactive)"},
      {"smiles": "COc1ccc(-c2nsc3c2NC(=O)CC3c2cccc(Cl)c2)cc1", "note": "(stereo not given)", "growth": "43.7% (inactive)"},
      {"smiles": "COCCOC(=O)NC(=O)Nc1ccc(/C(=N/O)c2ccc(Cl)cc2)cc1", "growth": "22.5% (inactive)"},
      {"smiles": "Cc1nc2sccn2c1-c1csc(Nc2cccc(Cl)c2C)n1", "growth": "61.4% (inactive)"},
      {"smiles": "CN(C)c1ccc2c(c1)OC(N)=C(C#N)C2c1ccc2c(c1)CCCN2C", "note": "(stereo not given)", "growth": "42% (inactive)"},
      {"smiles": "Nc1c(C(=O)Nc2ccccc2F)sc2nc3c(cc12)C(=O)CCC3", "growth": "54.2% (inactive)"},
      {"smiles": "CCCCc1ccc(NC(=O)N(CCCl)N=O)cc1", "growth": "89.3% (inactive)"},
      {"smiles": "COc1ccc(-c2ccccc2)cc1C(=O)c1ccc(-c2ccccc2)cc1", "growth": "77% (inactive)"},
      {"smiles": "CC(Oc1ccc(Cl)cc1)c1ccccc1", "note": "(stereo not given)", "growth": "97.5% (inactive)"},
      {"smiles": "CC(C)CCN(CCCNc1c2c(nc3cc(Cl)ccc13)CCCC2)CCC(C)C", "growth": "51% (inactive)"},
      {"smiles": "COc1ccc(N2CCN(c3nc(-c4ccccc4)c(C#N)c(=O)[nH]3)CC2)cc1", "growth": "99.4% (inactive)"},
      {"smiles": "CC1(C)CC(=O)c2c(nc3ccc(Cl)cc3c2-c2ccccc2)C1", "growth": "93.4% (inactive)"},
      {"smiles": "O=[N+]([O-])c1ccc(-c2nc(Cl)c3c(n2)CCCC3)o1", "growth": "21.8% (inactive)"},
      {"smiles": "FC(F)(F)c1ccc(-c2nc(-c3nc4cc(Cl)c(Cl)cc4[nH]3)c3ccccn23)cc1", "growth": "62.6% (inactive)"},
      {"smiles": "CCCCCCCCCCCCCCCC(=O)N1CCN(C)CC1", "growth": "-38.1% (active)"},
      {"smiles": "CCCc1c(CC)c(=N)c2ccccc2n1C", "growth": "1.08% (active)"},
      {"smiles": "COc1ccc(C2C=C(c3ccc(OC)c(OC)c3)N=C3SC=CN32)c(Br)c1", "note": "(stereo not given)", "growth": "23.3% (inactive)"},
      {"smiles": "COc1cccc(C(=O)N(c2ccc(F)c(F)c2)C(C(=O)NC(C)(C)C)c2cc3c(C)cc(C)cc3nc2Cl)c1", "note": "(stereo not given)", "growth": "68.7% (inactive)"},
      {"smiles": "COc1ccc(-c2cc(/C=C3\\C(=O)Nc4cc(Cl)ccc43)[nH]n2)cc1", "growth": "38.2% (inactive)"},
      {"smiles": "Cc1ccccc1C1=N[C@@H](Cc2ccccc2)C(=O)c2c(nc3ccccn23)N1", "growth": "91.7% (inactive)"}
    ]}
  ]
}
